High-throughput results (PubChem BioAssay)
SSB-PriA inh = inhibitors of Klebsiella pneumoniae PriA binding to SSB C-terminal tail, primary screen, biochemical, AlphaScreen; actives 0.6% (n = 430,000); AlphaScreen SSBct-PriA binding, biotinylated peptide; inhibition, % at 33 µM; in the data active = inhibition mostly above about 37%, no sharp cut-off; inactive = mostly below about 20%;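 also: plate controls were negative control peptide for no effect and reference peptide for full effect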
PrPC surface inh = inhibitors of human cell surface prion protein PrPC, primary screen, cell-based, TR-FRET. TR-FRET read-out. inhibition, % at 13.8 µM. actives 0.43% (n = 370,000). AID 720596, 2013; in the data active = inhibition above about 24%; also: 0% = median of the test wells and 100% = reference compound wells
PrP UTR inh = inhibition of PrP 5' UTR reporter expression; cell-based PrP 5' UTR mRNA reporter, plate reader; actives 0.35% (n = 340,000); inhibition, % (test concentration not listed); in the data active = inhibition above about 52%; also: 0 = median of the neutral control wells
BJeLR viability = MLPCN primary cell-based screen for lethality selective to Ras in HRASV12 cells | BJeLR (HRASV12) viability, CellTiter-Glo ATP luminescence, 48 h | inhibition, % (no concentration beside the values) | AID 1554, 2009 | actives 0.17% (n = 300,000); in the data active = inhibition above about 50%
SARS 3CLpro inh = SARS-CoV 3CLpro protease inhibitors, primary screen, biochemical, quenched FRET | recombinant SARS-CoV 3CLpro, quenched FRET peptide cleavage | inhibition, % at 6 µM | actives 0.14% (n = 290,000); in the data active = inhibition above about 12%
PrPC confirm = confirmation of inhibitors of cell surface human prion protein, confirmation, cell-based, TR-FRET; actives 65% (n = 1,500); AID 743200, 2013; shares compounds with PrPC surface inh; inhibition, % at 13.8 µM; cell surface PrPC level; in the data active = inhibition above about 25%
LD9 tox = cytotoxicity in LD9 cells, cytotoxicity control for cell surface PrPc inhibitor project, cell-based, luminescence, high throughput | shares compounds with PrPC surface inh | luminescence viability | inhibition, % at 13.8 µM | actives 29% (n = 1,500); in the data active = inhibition above about 9.5%
* marks the source's active call; other numbers are inactive results. An excerpt weighted towards active compounds, which were near 1.2% of everything screened.

Results for Cc1ccc(-n2c(-c3ccc(Br)cc3)c[n+]3c2CCc2ccc4cccnc4c2-3)cc1 ?
SSB-PriA inh: 38; PrPC surface inh: 25*; PrP UTR inh: -15; BJeLR viability: 77*; SARS 3CLpro inh: 1; PrPC confirm: 31*; LD9 tox: 46*

How did O=C(CSC1=NCCS1)Nc1ccnc2ccccc12 do in these assays?
SSB-PriA inh: -7; PrPC surface inh: 56*; PrP UTR inh: 3; BJeLR viability: -2; SARS 3CLpro inh: -2; PrPC confirm: 51*; LD9 tox: 7

What do the screens show for `O/N=C\c1cn(CC(O)Cn2cnc3ccccc32)c2ccccc12` (stereo not given)?
SSB-PriA inh: 9

What do the screens show for `COc1cccc(OC(=O)CSc2nnc(-c3ccccc3Br)o2)c1`?
SSB-PriA inh: -11; PrPC surface inh: 32*; PrP UTR inh: -25; BJeLR viability: 9; SARS 3CLpro inh: -3; PrPC confirm: 38*; LD9 tox: 1

What do the screens show for `CCC(=O)Nc1ccc2c(c1)CCN2C(C)=O`?
SSB-PriA inh: -12

What do the screens show for `Cc1cc2cc(CNS(=O)(=O)c3ccc4ccccc4c3)ccc2n1C`?
SSB-PriA inh: 28; PrPC surface inh: 43*; PrP UTR inh: -6; BJeLR viability: 3; SARS 3CLpro inh: -2; PrPC confirm: 37*; LD9 tox: 3

What do the screens show for `Cc1ccc(NC(=O)N2CCCC(c3nnc(C)s3)C2)cc1` (stereo not given)?
SSB-PriA inh: 1

How did O=c1c2ccccc2nc2n1C(CSCc1ccc(Cl)cc1)CS2 (stereo not given) do in these assays?
SSB-PriA inh: -4; PrPC surface inh: 26*; PrP UTR inh: -12; BJeLR viability: 4; SARS 3CLpro inh: 4; PrPC confirm: 18; LD9 tox: 14*

How did Cc1cc(N2CCN(c3ccc([N+](=O)[O-])c4cccnc34)CC2)c2ccccc2n1 do in these assays?
SSB-PriA inh: -1; PrP UTR inh: -4; BJeLR viability: 12; SARS 3CLpro inh: 2

Results for Cn1nc(-c2ccc(Cl)cc2Cl)cc1C(=O)O ?
SSB-PriA inh: -8

How did Brc1c(CSc2nc3ccccc3o2)nc2ncccn12 do in these assays?
SSB-PriA inh: -17; PrPC surface inh: 49*; PrP UTR inh: -54; BJeLR viability: 10; SARS 3CLpro inh: 5; PrPC confirm: 47*; LD9 tox: -6

Results for COc1ccc(/C=N\NC(=O)c2ccn[nH]2)cc1 ?
SSB-PriA inh: -7

What do the screens show for `COCc1c(C(=O)N2CCc3ccccc32)oc2ccccc12`?
SSB-PriA inh: -45; PrPC surface inh: 26*; PrP UTR inh: -15; BJeLR viability: 3; SARS 3CLpro inh: 4; PrPC confirm: 3; LD9 tox: -4

Results for CCOC(=O)c1c(N)sc(-c2ccccc2)c1C ?
SSB-PriA inh: 0; PrPC surface inh: 0; PrP UTR inh: -42; BJeLR viability: -1; SARS 3CLpro inh: 6

Results for COc1ccc(NC(=O)c2cc(-c3ccc(F)cc3C)n[nH]2)cc1OC ?
PrPC surface inh: 25*; PrPC confirm: 13; LD9 tox: 8

How did COc1cn(CC(=O)NC(C)(C)C)c(CSc2ccc(F)cc2)cc1=O do in these assays?
SSB-PriA inh: -15

How did COc1ccc(-c2ccc(=O)n(CCNC(=O)C(C)Oc3ccccc3F)n2)cc1OC (stereo not given) do in these assays?
SSB-PriA inh: 11
